Assay outcomes deposited in PubChem by National Center for Advancing Translational Sciences (NCATS).
MCF10A rerep = induces DNA re-replication in MCF 10a normal breast cells | MCF 10A DNA re-replication, Hoechst nuclear intensity, 48 h | Potency, µM (top dose mostly 46.1 µM), for the others: at the highest dose activity, positive = re-replication, most hits filed as activators | actives 2.9% (n = 350,000); further: potency means the concentration at half of the fitted maximal effect; % of control where 0% means no effect; nearly all actives have a fitted effect of over 50% in size
D3 ag = activates the human D3 dopamine receptor | P35462 | D3R DiscoveRx beta-arrestin cells, luminescence, 90 min | max activation, % | actives 0.58% (n = 410,000) | AID 652048; in the data active means max activation above about 30%; further: 0% is about no effect
Target sequence (P35462 whole entry, looked up): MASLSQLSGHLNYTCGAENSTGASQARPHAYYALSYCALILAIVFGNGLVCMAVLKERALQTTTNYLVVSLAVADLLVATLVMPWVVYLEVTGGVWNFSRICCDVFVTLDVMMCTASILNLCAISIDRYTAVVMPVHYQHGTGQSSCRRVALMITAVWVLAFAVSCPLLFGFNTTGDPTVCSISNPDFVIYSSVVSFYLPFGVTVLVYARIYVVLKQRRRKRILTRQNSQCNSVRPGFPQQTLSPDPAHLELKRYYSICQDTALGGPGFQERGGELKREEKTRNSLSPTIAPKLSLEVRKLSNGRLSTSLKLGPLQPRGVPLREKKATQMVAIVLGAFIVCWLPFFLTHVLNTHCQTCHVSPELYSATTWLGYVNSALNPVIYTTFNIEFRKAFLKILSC
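Agonist mode: compounds and dopamine controls were applied to plated cells for 90 min at 37 degrees C after an overnight attachment at 1500 cells/well. Luminescent read-out followed 30 - 60 minutes at room temperature with DiscoveRx detection reagent.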
KB-3-1 cytotox = KB-3-1 parental cell cytotoxicity. KB-3-1 viability, CellTiter-Glo ATP luminescence, 72 h. Potency, µM (series often up to 46.1 µM), actives largely listed as cytotoxic. actives 1.4% (n = 400,000); further: potency means the concentration at half of the fitted maximal effect; on the % scale 0 is the no-effect control and ±100 the full control effect; nearly all actives have a fitted effect of over 60% in size
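Multi-concentration cytotoxicity screen in KB-3-1 cells grown in DMEM lacking phenol red with 10% FBS. After 72 h at 37 °C with compound, ATP-dependent luminescence was recorded.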
SW480 rerep = inducers of DNA re-replication in SW480 colon cancer cells; SW480 DNA re-replication, Hoechst DNA content imaging, 48 h; actives 1.8% (n = 340,000); AID 624297; Potency, µM (series often up to 46.1 µM), inactives show at the highest dose re-replication activation, hits mostly activators; further: potency means the concentration at half of the fitted maximal effect; % of control where 0% means no effect; nearly all actives have a fitted effect of over 55% in size
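SW480 cells exposed to compounds for 48 hr at 37 C, 5% CO2, then Hoechst-stained 40 min. Nuclear DNA content imaged by fluorescence scanning (405 nm excitation, 500-530 nm emission); re-replication scored as increased high-intensity nuclei.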
KB-V1 MDR tox = kills drug-selected multidrug resistant KB-V1 cells; actives 3.4% (n = 400,000); KB-V1 MDR cells viability, CellTiter-Glo, 72 h; Potency, µM (series often up to 46.1 µM), most hits filed as cytotoxic; further: potency means the concentration at half of the fitted maximal effect; on the % scale 0 is the no-effect control and ±100 the full control effect; nearly all actives have a fitted effect of over 60% in size
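Potencies derive from concentration-effect curves fitted to normalized luminescence (CellTiter-Glo) of KB-V1 cells treated for 72 h at 37 degrees C in phenol-red-free DMEM containing 10% FBS.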
D3 antag = D3 dopamine receptor (human) antagonism | max response, negative = inhibition, % | AID 652054 | actives 2.5% (n = 360,000) | D3R cells, DiscoveRx beta-arrestin luminescence, antagonist mode; stronger effect = lower value | P35462; in the data active means max response below about -50%; inconclusive means no clear call, values can overlap the other calls; further: on the % scale 0 is the no-effect control and ±100 the full control effect
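Cells plated overnight at 1500 cells/well, then exposed to library compounds with dopamine controls for 90 minutes at 37 degrees C. DiscoveRx reagent added for 30–60 minutes at room temperature; luminescence read, quantitative HTS format.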
* hit, by the source's call; [ ] = another dose, or the depositor's remark. Most compounds without a hit are left out; they make up all but 8.9% or so of the library. Unless noted, the call rests on the fitted dose curve; in most records, active means well fitted curve in the direction sought with a large enough effect; inconclusive means small, poorly fitted or top-dose-only effect, or another doubt; inactive means no such curve, though single readings can be large; an effect the other way counts as inactive or inconclusive.

`Cc1cc(/C=N\NC(=O)CC(=O)NC2CCCCC2)c(C)n1-c1ccc(Cl)c(Cl)c1` gave MCF10A rerep 30%, D3 ag -19, KB-3-1 cytotox inconclusive, SW480 rerep 27%, KB-V1 MDR tox inconclusive and D3 antag -10.
For CCn1c(SCCOc2ccc(Cl)cc2)nnc1-c1cccs1 the results were MCF10A rerep 15%, D3 ag 6, KB-3-1 cytotox inactive, SW480 rerep -7%, KB-V1 MDR tox 9.2µM* and D3 antag -22.
`COc1ccc(-c2ccc(CCC(=O)O)o2)cc1` gave MCF10A rerep inconclusive, D3 ag -4, KB-3-1 cytotox inconclusive, SW480 rerep inconclusive, KB-V1 MDR tox inactive and D3 antag -16.
`Cc1cc2nc(-c3ccc(NC(=O)c4ccccc4F)cc3)oc2cc1C` gave D3 ag -10.
CC(=O)c1c(C)oc2ccc(N(C(=O)Oc3ccccc3)S(=O)(=O)c3ccc(C(C)(C)C)cc3)cc12 was read as D3 ag 13, KB-3-1 cytotox inconclusive and KB-V1 MDR tox inactive.
CCOc1ccccc1CN1CCc2nc(N3CCN(C)CC3)ncc2C1 was read as D3 ag -16, KB-3-1 cytotox inactive and KB-V1 MDR tox inactive.
COc1cccc(NC(=O)CN2C(=O)CC(c3ccco3)Sc3ccccc32)c1 (centres undefined) was read as D3 ag 2, KB-3-1 cytotox inconclusive and KB-V1 MDR tox inconclusive.
`CCCCNc1nc(-c2ccccc2)c(C(=O)OCC)cc1C#N` gave MCF10A rerep inconclusive, D3 ag -13, KB-3-1 cytotox inconclusive, SW480 rerep inconclusive, KB-V1 MDR tox 18µM* and D3 antag -8.
`COc1ccc(NC(=O)Cn2nnc(-c3ccccc3NC(=O)c3cccs3)n2)cc1` gave MCF10A rerep 15µM*, D3 ag 5, KB-3-1 cytotox inconclusive, SW480 rerep inconclusive, KB-V1 MDR tox inactive and D3 antag 20.
Screening Clc1ccc(-c2noc3ncnc(NCCc4ccccc4)c23)cc1 returned D3 ag 2, KB-3-1 cytotox inactive and KB-V1 MDR tox inactive.
`CC1=CC(C)(C)Nc2ccc(OC(=O)CN3C(=O)c4ccccc4C3=O)cc21` gave MCF10A rerep 5.8µM*, D3 ag 2, KB-3-1 cytotox inconclusive, SW480 rerep 18µM*, KB-V1 MDR tox inactive and D3 antag 2.
Cc1cccc(N2CCN(C(=O)C3CCN(Cc4nc(-c5ccc(Cl)cc5)oc4C)CC3)CC2)c1C was read as D3 ag -9.
COc1ccc(NC(=O)CC2C(=O)N(C)C(=S)N2CCc2ccccc2)cc1 (centres undefined) was read as MCF10A rerep inconclusive, D3 ag 2, KB-3-1 cytotox inconclusive, SW480 rerep inconclusive, KB-V1 MDR tox 10µM* and D3 antag -11.
Screening CC(C)(C)c1ccc(C(=O)c2c[nH]c(C(=O)NCCCN3CCOCC3)c2)cc1 returned MCF10A rerep inconclusive, D3 ag 0, KB-3-1 cytotox inactive, SW480 rerep 8%, KB-V1 MDR tox 18µM* and D3 antag 13.
`COC(=O)NNS(=O)(=O)c1ccc(C)cc1` gave MCF10A rerep 0%, D3 ag 8, KB-3-1 cytotox inactive, SW480 rerep 26µM*, KB-V1 MDR tox inactive and D3 antag 2.
Screening COc1ccccc1N=c1scc(-c2ccc3c(c2)NC(=O)CO3)n1CC1CCCO1 (centres undefined) returned MCF10A rerep inconclusive, D3 ag -13, KB-3-1 cytotox inactive, SW480 rerep 4%, KB-V1 MDR tox inactive and D3 antag -75*.
For O=C(c1ccccc1)c1ccc(OCC(O)CN2CCCCC2)cc1 (centres undefined) the results were MCF10A rerep inconclusive, D3 ag 2, KB-3-1 cytotox inactive, SW480 rerep 0%, KB-V1 MDR tox inactive and D3 antag -67*.
